{
  "source": "PubChem BioAssay",
  "note": "The source made the active and inactive calls.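 How the source made its calls: active means visual image review flags a hit and inhibition of aggregation exceeds 20%; inconclusive means visual hit but inhibition at or below 20%; inactive means no hit on visual image review.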",
  "data": [
    {"experiment": "inhibitors of mutant huntingtin aggregation, primary screen, imaging, exon1htt(103Q)mCFP cells, high-content imaging (AID 483);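 further: compound exposure lasted 3 days before fixation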;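 on nuclei count: percent of the per-plate median nuclei count of sample wells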", "conditions": "exon1htt(103Q)mCFP cell line, aggregate imaging, at 2 µM; inhibition of aggregation: stronger effect = higher value; nuclei count: measured here: cell count, toxicity", "units": {"nuclei count": "%"}, "values": [
      {"smiles": "CC(=O)Nc1cccc(OCC(O)Cn2cnc3ccccc32)c1", "note": "(stereo not given)", "nuclei count": 101, "inhibition of aggregation": "12.1% (inactive)"},
      {"smiles": "Cc1ccc(N2CCN(CCc3nc4cc(NS(C)(=O)=O)ccc4n3C)CC2)cc1", "inhibition of aggregation": "2% (inactive)", "nuclei count": 90.6},
      {"smiles": "COc1cc2c(cc1OC)C(c1cccnc1)CC(=O)N2", "note": "(stereo not given)", "nuclei count": 71.7, "inhibition of aggregation": "-12.3% (inactive)"},
      {"smiles": "COc1ccc(S(=O)(=O)N2CCCC(C(=O)N3CCCCCC3)C2)cc1", "note": "(stereo not given)", "nuclei count": 106, "inhibition of aggregation": "-0.4% (inactive)"},
      {"smiles": "COCCCNC(=O)CSc1ccc(Cl)cc1", "inhibition of aggregation": "-3.3% (inactive)", "nuclei count": 93.9},
      {"smiles": "CCOc1cc(C(=O)N(C)Cc2cc3ccccc3[nH]c2=O)cc(OCC)c1OCC", "inhibition of aggregation": "22.5% (inactive)", "nuclei count": 87.4},
      {"smiles": "CCOC(=O)CN1CC23C=CC(O2)C(C(=O)NC2CCCC2)C3C1=O", "note": "(stereo not given)", "inhibition of aggregation": "0.3% (inactive)", "nuclei count": 99.1},
      {"smiles": "O=C(CN1C(=O)c2ccccc2C1=O)Nc1ccccc1C(=O)N1CCCC1", "inhibition of aggregation": "-27.4% (inactive)", "nuclei count": 112},
      {"smiles": "CCOC(=O)CSC1=C(C#N)C(c2ccc(C)o2)CC(=O)N1", "note": "(stereo not given)", "nuclei count": 3.4, "inhibition of aggregation": "29.1% (inactive)"},
      {"smiles": "CCCSc1nc2c(cnn2-c2ccc(C)cc2)c(=O)[nH]1", "inhibition of aggregation": "-5.9% (inactive)", "nuclei count": 115},
      {"smiles": "Cc1cc(C(=O)N2CCN(c3ncccn3)CC2)cs1", "inhibition of aggregation": "4.3% (inactive)", "nuclei count": 99},
      {"smiles": "Cc1cc(NC(=O)CSc2nc(CCC3CCCC3)nc3ccccc23)no1", "nuclei count": 113, "inhibition of aggregation": "-13.6% (inactive)"},
      {"smiles": "CCCC(CCC)C(=O)NCCN1CCOCC1", "inhibition of aggregation": "6.3% (inactive)", "nuclei count": 97},
      {"smiles": "CC(=O)NC(Cc1c[nH]c2ccccc12)C(=O)OCC(=O)Nc1cc(C)on1", "note": "(stereo not given)", "inhibition of aggregation": "0.7% (inactive)", "nuclei count": 110},
      {"smiles": "COc1ccccc1OCC(=O)NCC1CCCCC1", "inhibition of aggregation": "5.6% (inactive)", "nuclei count": 108},
      {"smiles": "CC1(C)CC(=O)c2sc(NS(C)(=O)=O)nc2C1", "nuclei count": 104, "inhibition of aggregation": "-16.8% (inactive)"},
      {"smiles": "CSC1=NCCN1C(=O)c1ccc(S(=O)(=O)N2CCCC2)cc1", "nuclei count": 107, "inhibition of aggregation": "9.6% (inactive)"},
      {"smiles": "CC12CN3CC(C)(CN(C1)C3c1ccc(Cl)cc1Cl)C2=O", "note": "(stereo not given)", "nuclei count": 123, "inhibition of aggregation": "-26.4% (inactive)"},
      {"smiles": "CCOC(=O)c1ccc(NC(=O)CSC2=NC(=O)C(CC)C(=O)N2)cc1", "note": "(stereo not given)", "nuclei count": 83.8, "inhibition of aggregation": "-43.6% (inactive)"},
      {"smiles": "O=C(C1CCCN(S(=O)(=O)c2cccnc2)C1)N1CCn2c1nc1ccccc12", "note": "(stereo not given)", "inhibition of aggregation": "-20.6% (inactive)", "nuclei count": 112},
      {"smiles": "COc1ccc(C)cc1NC(=O)CN(Cc1nnc(-c2ccc(Cl)cc2)o1)C1CCCC1", "nuclei count": 85.9, "inhibition of aggregation": "-4.1% (inactive)"},
      {"smiles": "Cc1occc1-c1nc(-c2ccncc2)no1", "inhibition of aggregation": "6% (inactive)", "nuclei count": 95.3},
      {"smiles": "Cn1c(=O)c2c(nc(SCC(=O)NCc3ccco3)n2C)n(C)c1=O", "inhibition of aggregation": "19% (inactive)", "nuclei count": 78.5},
      {"smiles": "CCCCP(=O)(CCCC)Cc1ccccc1O", "inhibition of aggregation": "0.1% (inactive)", "nuclei count": 91.9},
      {"smiles": "CN(C)c1nc(N)nc(-c2nc3ccccc3s2)n1", "nuclei count": 97.7, "inhibition of aggregation": "-13.6% (inactive)"},
      {"smiles": "Cc1ccc(NC(=O)c2ccco2)c(NC(=O)c2cccs2)c1", "inhibition of aggregation": "9.4% (inactive)", "nuclei count": 103},
      {"smiles": "Nn1c(SCC(=O)Nc2ccc(F)cc2)nnc1-c1cccnc1", "inhibition of aggregation": "-0.3% (inactive)", "nuclei count": 111},
      {"smiles": "CCOC(=O)c1ccccc1NC1c2ccccc2C(=O)N1C1CCN(C(=O)OCC)CC1", "note": "(stereo not given)", "inhibition of aggregation": "-12% (inactive)", "nuclei count": 65.3},
      {"smiles": "CC(Sc1nc(-c2ccccc2)cc(C(F)(F)F)n1)C(=O)N1CCCC1", "note": "(stereo not given)", "inhibition of aggregation": "-38.4% (inactive)", "nuclei count": 118},
      {"smiles": "Clc1ccc(Nc2ncnc3c2cnn3-c2ccccc2)cc1", "inhibition of aggregation": "19% (inactive)", "nuclei count": 95.2},
      {"smiles": "Cc1csc(SCCn2c(N3CCCC3)nc3c2c(=O)[nH]c(=O)n3C)n1", "inhibition of aggregation": "-7.1% (inactive)", "nuclei count": 110},
      {"smiles": "CC(CCc1ccccc1)NCc1ccncc1", "note": "(stereo not given)", "nuclei count": 109, "inhibition of aggregation": "-1.8% (inactive)"},
      {"smiles": "CCCCCSc1nc2c(cnn2-c2ccccc2)c(=O)[nH]1", "inhibition of aggregation": "-3.4% (inactive)", "nuclei count": 100},
      {"smiles": "Cc1ccc2c(c1)CCCN2C(=O)Nc1ccc2c(c1)OCO2", "inhibition of aggregation": "-9.3% (inactive)", "nuclei count": 102},
      {"smiles": "CCc1c(C(=O)N2CCOCC2)csc1C", "nuclei count": 104, "inhibition of aggregation": "-15% (inactive)"},
      {"smiles": "Cc1c(-n2c(CN3C(=O)c4ccccc4C3=O)nc3ccccc3c2=O)c(=O)n(-c2ccccc2)n1C", "inhibition of aggregation": "-10.1% (inactive)", "nuclei count": 115},
      {"smiles": "Cn1c(=O)[nH]c(=O)c2c1ncn2CCN1CCOCC1", "inhibition of aggregation": "-10.8% (inactive)", "nuclei count": 107},
      {"smiles": "CC1C(=O)C(C)C(c2cccs2)NC1c1cccs1", "note": "(stereo not given)", "inhibition of aggregation": "10.2% (inactive)", "nuclei count": 68.6},
      {"smiles": "CCOC(=O)c1ccc(NS(=O)(=O)c2ccc3c(c2)CCCN3C(C)=O)cc1", "inhibition of aggregation": "9.2% (inactive)", "nuclei count": 99},
      {"smiles": "O=C(Nc1sc2c(c1C(=O)NCc1ccco1)CCCC2)c1ccc2c(c1)OCO2", "nuclei count": 103, "inhibition of aggregation": "2.5% (inactive)"}
    ]}
  ]
}
